D2 antag: HTS Assay for Allosteric Antagonists of the Human D2 Dopamine Receptor: Primary Screen for Antagonists; D(2) dopamine receptor (Homo sapiens), P14416; HEK293 TREx D2 cells, calcium flux, dopamine EC80; inhibition, % at 10 µM; hit rate 2% among 340,000; in the data active means inhibition above about 30%; inactive means below that, where a call was filed; further: 0% is about no effect
Target sequence (P14416 whole entry, looked up): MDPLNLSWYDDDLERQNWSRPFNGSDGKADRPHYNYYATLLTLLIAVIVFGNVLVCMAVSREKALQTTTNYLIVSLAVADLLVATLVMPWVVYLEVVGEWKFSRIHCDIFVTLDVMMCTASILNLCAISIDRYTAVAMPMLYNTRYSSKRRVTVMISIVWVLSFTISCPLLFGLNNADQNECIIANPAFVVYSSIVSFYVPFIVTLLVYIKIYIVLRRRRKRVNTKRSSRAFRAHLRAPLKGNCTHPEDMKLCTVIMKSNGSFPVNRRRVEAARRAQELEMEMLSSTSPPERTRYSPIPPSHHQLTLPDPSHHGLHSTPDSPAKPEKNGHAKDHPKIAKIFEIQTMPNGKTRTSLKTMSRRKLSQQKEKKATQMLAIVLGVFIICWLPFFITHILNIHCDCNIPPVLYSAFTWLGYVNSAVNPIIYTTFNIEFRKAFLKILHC
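Inhibition of EC80 dopamine-driven calcium flux, recorded kinetically, defines activity here; cells are a tetracycline-induced HEK293 T-REx line expressing force-coupled D2.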
D2 ag-1: Beta-Arrestin HTS for Positive Allosteric Modulators of the Human D2 Dopamine Receptor: Agonists | DiscoveRx PathHunter D2 beta-arrestin, luminescence, 90 min; 100% = 57 uM dopamine signal | activation, % (test concentration not listed) | D(2) dopamine receptor (Homo sapiens), P14416 | hit rate 0.084% among 360,000 | AID 624465, 2012; in the data active means activation above about 40%
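Agonist mode: compounds alone added to overnight-plated D2 PathHunter cells for 90 min at 37 C, with 57 uM final dopamine (EC100) defining full response. Beta-arrestin recruitment detected by chemiluminescent reagent, read after 1 h at ambient temperature.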
D2 ag-2: HTS Assay for Allosteric Agonists of the Human D2 Dopamine Receptor: Primary Screen for Agonists; D(2) dopamine receptor (Homo sapiens), P14416; HEK293 T-REx D2 cells, calcium flux agonist mode; activation, % at 2 µM; hit rate 0.53% among 340,000;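 active means activation over 3 SD above normal in the single-dose calcium agonist read, cut at about 30% in these data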; further: 0% is about no effect
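Calcium-flux readout, 1 cycle/sec over 180 s following compound pin transfer, in inducible HEK293 Trex D2 cells (force-coupled); dopamine controls included. Positive calcium responses during this window marked compounds as potential agonists.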
D2 PAM-1: Beta-Arrestin HTS for Positive Allosteric Modulators of the Human D2 Dopamine Receptor: Potentiators; D(2) dopamine receptor (Homo sapiens), P14416; DiscoveRx D2 beta-arrestin cells, luminescence, 90 min; 100% = 57 uM dopamine signal; potentiation, % (concentration not given with the values); hit rate 0.23% among 360,000; in the data active means potentiation above about 50%
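PathHunter beta-arrestin assay in DiscoveRx D2 cells. Compounds were added with an EC20 of dopamine (50 nM final) for 90 min at 37 deg C. Luminescence was read 1 h after detection reagent, with 57 uM dopamine as the EC100 control.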
D2 PAM-2: HTS Assay for Positive Allosteric Modulators of the Human D2 Dopamine Receptor: Primary Screen for Potentiators; hit rate 0.34% among 340,000; HEK293 T-REx D2, calcium flux, EC20 dopamine potentiation; D(2) dopamine receptor (Homo sapiens), P14416; potentiation, % at 10 µM;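 active means potentiation over 3 SD above the plate norm, cut at about 30% in these data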; further: 0% is about no effect
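Tetracycline-induced Hek293 Trex D2 cells, force-coupled to calcium, loaded with no-wash calcium dye. Compound added with 180 s kinetic read for agonism, then EC20 dopamine and a further 180 s read for potentiation.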
Numbers without * were called inactive; . = no result given. Hits are enriched below; roughly 2.4% of the tested compounds scored in any of these assays.

SMILES	D2 antag	D2 ag-1	D2 ag-2	D2 PAM-1	D2 PAM-2
COC(=O)C1=C(C)Nc2nnnn2C1c1cccnc1 (stereo not drawn)	.	-2	.	-3	.
Cc1cc(NC(=O)c2cccs2)ncc1NC(=O)c1cccc(F)c1	-17	-3	0	-2	3
COC1(C(F)(F)F)NC(=O)N(c2ccc(F)cc2)C1=O (stereo not drawn)	.	.	0	.	1
COc1ccccc1C(=O)Nc1ccccc1C(=O)N1C(C)CCCC1C (stereo not drawn)	48*	-3	-1	-6	-2
COc1ccc(-c2nc3sc(CCNS(=O)(=O)c4c(C)cc(C)cc4C)c(C)n3n2)cc1	.	.	.	.	9
Cc1ccc(NC(=O)c2ccc(=O)n(Cc3ccccc3C)c2)c(C)c1	.	.	1	.	-6
COc1ccc(S(=O)(=O)N2CC(=O)Nc3ccccc32)cc1Cl	5	-4	0	-1	60*
O=C(NCc1ccccc1)Nc1cccn(Cc2ccc(Cl)cc2)c1=O	-25	-7	0	-9	2
O=C(CCC1CCCCC1)NCCN1C2=NC[C@@H](Cc3ccccc3)N2C[C@H]1Cc1ccc(O)cc1	51*	-4	0	-31	-24
COc1ccc(-c2[nH]ncc2/C=N/NC(=O)c2ccc(Br)cc2)c(OC)c1	48*	-7	-1	-10	-27
O=C(NC1CCN(Cc2ccccc2)CC1)c1ccccc1OCc1ccccc1	86*	-2	0	-22	-19
Cc1ccc(/C=C\c2nccc3c2[nH]c2ccccc23)cc1	44*	-4	-1	-36	-23
COc1cccc(/C=N\NC(=O)c2cc(OCC(F)(F)F)ccc2OCC(F)(F)F)c1	-4	-4	-1	-4	31*
Cc1ccc2nc3cc([N+](=O)[O-])cc([N+](=O)[O-])c3cc2c1	0	-18	0	19	.
COc1ccc(CCNC(=O)CN2C(=O)c3ccccc3S2(=O)=O)cc1	34*	-1	0	-5	2
O=C(NCCO)C(=O)NCC(c1ccc2c(c1)OCO2)N1CCOCC1 (stereo not drawn)	.	.	1	.	10
N#CC1=C(N)C(C#N)(C#N)[C@H](c2ccoc2)[C@H]2CN(Cc3ccccc3)CC=C12	1	1	31*	-17	3
CCCN1CC=C2C(C#N)=C(N)C(C#N)(C#N)C(c3cccc(OC)c3OC)C2C1 (stereo not drawn)	5	-3	57*	-25	-15
COCCn1nnnc1CN1CCN(c2cccc(C(F)(F)F)c2)CC1	19	-1	0	2	5
CCOC(=O)CSc1nnc(-c2cccs2)n1-c1ccccc1	-7	-3	-1	7	32*
CCc1cc(C(=O)N2CCN(S(=O)(=O)c3ccc(Cl)cc3)CC2)sc1C	39*	-2	0	-8	-19
COCCCNc1ncnc2c1cnn2-c1ccc(F)cc1	.	.	1	.	7
CCN1C(=O)c2ccccc2Sc2ccc(C(=O)NCCCN3CCCCC3)cc21	25	-4	0	-33	-12
COc1ccc(C(=O)N[C@H](C(=O)OCn2nnc3ccccc3c2=O)C(C)C)cc1	-14	-3	0	-4	3
CN1CCN(C2=Cc3ccccc3Sc3cc(F)ccc32)CC1	80*	-1	-1	-34	-26
O=C(Oc1ccc(Cl)cc1)N1CCCCC1	8	-2	-2	-4	0
Cc1ccc(NC(=O)COC(=O)c2ccc3c(c2)OCCO3)cc1	3	0	-3	-1	4
CC1CCN(CCOc2cc(Cl)ccc2Cl)CC1	72*	1	4	-19	-30

Bioassay records: PubChem BioAssay, National Center for Advancing Translational Sciences (NCATS)
